In the assay the target is Carbonic anhydrase 2 (Homo sapiens) (UniProt P00918). Description: CAII small-molecule binders, profiling panel, biochemical, small-molecule microarray, Alexa647-labelled CAII (AID 1122). The following applies: CAII-A647 binding fluorescence, higher = more signal.
With `O=[N+]([O-])c1ccc(C[n+]2ccc3ccc(O)cc3c2)o1`, the composite z-score worked out at 0.64.
To `O=C1O[C@@H](c2ccccc2)[C@@H](c2ccccc2)N2[C@@H](c3ccccc3OCCO)[C@]3(C(=O)Nc4ccc(C#CC5=CCCCC5)cc43)[C@@H](C(=O)O)[C@H]12` belongs 0.549; to `CCC#CCN(Cc1ccccc1Br)[C@H](/C=C/c1ccccc1)[C@@H](O)Cc1ccccc1`, -0.225.
To `COCCOC(=O)N1C(=O)[C@@]2(c3cc(C#CC4(O)CCCCCC4)ccc31)[C@H](C(=O)N1CCCCCCC1)[C@H]1C(=O)O[C@H](c3ccccc3)[C@H](c3ccccc3)N1[C@@H]2c1ccc(O)cc1` belongs 0.485.
To `C[N+](C)(C)CCCCNC(=O)[C@@H]1C[C@@H]2C(=O)N3CCC[C@H]3C(=O)N2[C@@H]1c1cccc(OCCO)c1` belongs 0.678.
In turn, `C=CCN1C(=O)[C@]2(O[C@H](CCn3cc(CCO)nn3)[C@@H]([Si](C)(C)c3ccc(OC)cc3)[C@@H]2C)c2cc(NC(=O)c3ccc(OC)cc3)ccc21` showed a composite z-score of 0.131.
Molecule `CO[C@H]1COC(=O)[C@@H](Cc2ccccc2)NC(=O)[C@@H](C)COC(=O)CC=C[C@@H]1C` had a composite z-score of -0.498.
To `O=C1C2C=CC(C(O)c3ccccc3)N(n3cnnc3)C2C(=O)N1Cc1ccccc1` (configuration not stated) belongs 0.565; to `C=C(COC)/C(=C/C[C@@H](OC(=O)c1ccncc1)c1ccc(OCCO)cc1)c1cc(C(=O)OC)ccc1OC`, 0.655.
The same measure for `O=C1C[C@@](C(=O)NCCN2CCOCC2)(c2ccc([N+](=O)[O-])cc2)[C@@H](c2ccc(CO)cc2)N1C1CCCCC1`: 0.656.
In turn, `COc1ccc(NN2C(C(O)c3cc(OC)c(OC)c(OC)c3)C=CC3C(=O)N(C4CCCCC4)C(=O)C32)cc1` (configuration not stated) gave a composite z-score of 0.211.
On to `C=C(C)[C@@H]1CC=C(C(O)C2C=CC3C(=O)NC(=O)C3N2Nc2ccccn2)CC1` (some centres not stated), for which the composite z-score was found to be 0.809.
In the case of `O=C1OCCC/C=C\[C@H]2OC34C=CCN(CCN5CCOCC5)C(=O)[C@H]3N(CCCCCO)C(=O)[C@@H]4C12` (some centres not stated), the composite z-score was found to be 0.816.
The same measure for `NC(=O)NCC#Cc1ccc2c(c1)[C@]1(C(=O)N2)[C@H](C(N)=O)[C@H]2C(=O)O[C@H](c3ccccc3)[C@H](c3ccccc3)N2[C@@H]1c1ccccc1OCCO`: 0.175; for `COc1ccc([Si](C)(C)[C@H]2[C@H](CCO)O[C@@]3(C(=O)N(Cc4ccccc4)c4ccc(N5C(=O)c6cccc7cccc5c67)cc43)[C@@H]2C)cc1`: 0.286.
The same measure for `CN(C)c1ccc(C(O)C2C=CC3C(=O)NC(=O)C3N2Nc2ccc(Cl)cc2Cl)cc1` (configuration not stated): 0.735; for `COC(=O)C(CC#Cc1ccc2c(c1)[C@]1(C(=O)N2)[C@H](C(=O)N2CCCCCCC2)[C@H]2C(=O)O[C@H](c3ccccc3)[C@H](c3ccccc3)N2[C@@H]1c1ccc(O)cc1)C(=O)OC`: -0.59; for `C=CCNC(=O)[C@@H]1[C@H]2C(=O)O[C@H](c3ccccc3)[C@H](c3ccccc3)N2[C@H](c2ccc(OCCO)cc2)[C@@]12C(=O)N(C(=O)OCCOC)c1ccc(C#CC3(O)CCCCCC3)cc12`: 0.572.
To `CC(C)[Si]1(C(C)C)O[C@@H](c2ccccc2)c2cc(C3CC3)nc(-c3ccc(Oc4ccccc4)cc3)c21` belongs -0.289.
In turn, `[N-]=[N+]=NCc1ccccc1C[C@]1(C(=O)N2CCCCC2)N=C(c2ccc(OCCCO)cc2)O[C@H]1c1ccccc1CN=[N+]=[N-]` registered a composite z-score of 0.441.
`Cc1ccc(N2C(=O)c3ccccc3[C@@H](C(=O)NCC(F)(F)F)[C@@H]2c2ccc(CO)cc2)nc1` returned a composite z-score of 0.844.
To `CC(C)N1CC=CC23O[C@@H]4/C=C\CCCOC(=O)C4[C@H]2C(=O)N(CCO)[C@@H]3C1=O` (some centres not stated) belongs 0.893; to `O=C(NCC(F)(F)F)[C@@H]1c2ccccc2C(=O)N(Cc2ccccc2Cl)[C@H]1c1ccc(CO)cc1`, 0.761.
The same measure for `C=CCNC(=O)[C@H]1[C@@H]2C(=O)O[C@@H](c3ccccc3)[C@@H](c3ccccc3)N2[C@@H](c2ccccc2OCCO)[C@]12C(=O)N(C(=O)OCCOC)c1ccc(C#CCC(C(=O)OC)C(=O)OC)cc12`: 0.634.
The same measure for `C[C@@H]1C=CCC(=O)OC[C@H]2O[C@@H](C=C[C@@H]2O)[C@H](C)C=CCC(=O)OC[C@H]2O[C@H]1C=C[C@@H]2O`: -0.227; for `Cc1ccc(S[C@]2(C(=O)NCCN3CCOCC3)CC(=O)N(C3Cc4ccccc4C3)[C@@H]2c2ccc(CO)cc2I)cc1`: 0.576.
With `CC(C)CNC(=O)[C@@]1(C)c2ccccc2C(=O)N(Cc2ccc(OC(F)(F)F)cc2)[C@H]1c1ccc(CO)cc1`, the composite z-score was 0.706.

The record behind these values is PubChem BioAssay.
